Sampled rows, rich in hits. Any-hit rate of the full collection: about 12%.
HP1b chromo inh: blocks HP1-beta chromodomain binding to methylated histone tails | 390,000 compounds, 0.56% hits | P83916 | AlphaScreen HP1-beta / biotin-H3K9me3 peptide binding | Potency, µM (series often up to 114 µM), actives largely listed as inhibitors; note: nearly all actives have a fitted effect of over 70% in size
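Compound inhibition of the preformed complex between 50 nM HP1-beta and 50 nM biotinylated H3K9me3 peptide was read by AlphaScreen. Buffer was PBS pH 7.4 with 0.01% Tween-20. Incubations ran 30 min at room temperature, with 10 ug/mL donor/acceptor beads.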
JMJD2A Tudor inh: JMJD2A Tudor domain (human) inhibition; Potency, µM (top dose mostly 114 µM), most hits filed as inhibitors; AlphaScreen JMJD2A-Tudor / H3K4me3 peptide binding; O75164; 390,000 compounds, 4.4% hits; note: nearly all actives have a fitted effect of over 50% in size
L3MBTL1 inh: blocks human L3MBTL1; Q9Y468; AlphaScreen L3MBTL1–H3K9me1 peptide binding; Potency, µM (titrated, usually from 57.1 µM), hits mostly inhibitors; 230,000 compounds, 0.66% hits; note: nearly all actives have a fitted effect of over 60% in size
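L3MBTL1 (50 nM) pre-complexed 30 min with biotinylated H3(1-15)K9me1 peptide (75 nM), then compounds added for 30 min at room temperature; AlphaScreen streptavidin donor/nickel chelate acceptor beads (10 ug/mL final) read after 30 min dark incubation.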
BAZ2B block: BAZ2B (human) inhibition; Q9UIF8; AlphaScreen BAZ2B-H3K14Ac peptide displacement; Potency, µM (top dose mostly 114 µM), most hits filed as inhibitors; 360,000 compounds, 4.4% hits; AID 504333; note: nearly all actives have a fitted effect of over 60% in size
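Protein-peptide AlphaScreen: BAZ2B 50 nM, b-H3K14Ac 50 nM, 1x PBS pH 7.4 + 0.01% Tween-20. Preincubation 30 min RT; cpd 30 min RT (top 110 uM); beads 20 min RT, light-protected.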
G9a inh: inhibitors of human histone lysine methyltransferase G9a; Q96KQ7; G9a H3K9 monomethylation, AlphaScreen, 2 h; Potency, µM (highest dose often 102 µM), hits mostly inhibitors; 350,000 compounds, 8.8% hits; AID 504332; note: nearly all actives have a fitted effect of over 75% in size
Target sequence (Q96KQ7 913-1193 limits assumed): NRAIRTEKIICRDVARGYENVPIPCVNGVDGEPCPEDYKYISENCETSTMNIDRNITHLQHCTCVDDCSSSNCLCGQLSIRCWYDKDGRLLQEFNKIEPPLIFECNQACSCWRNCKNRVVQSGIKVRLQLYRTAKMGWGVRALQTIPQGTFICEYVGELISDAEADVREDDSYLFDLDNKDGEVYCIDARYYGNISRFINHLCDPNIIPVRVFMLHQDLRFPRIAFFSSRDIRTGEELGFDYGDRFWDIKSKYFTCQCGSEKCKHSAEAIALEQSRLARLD
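Readings reflect AlphaScreen signal from monomethyl-H3K9 antibody detection. HMT at 20 nM; substrate b-H3K9 500 nM; cofactor SAM 20 uM; 2 h RT reaction; compounds tested as titrations in qHTS with 15 min preincubation.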
Sfp inh: inhibitors of Bacillus subtilis Sfp phosphopantetheinyl transferase; 310,000 compounds, 3.5% hits; Q9F4F7; AID 1490; Biochemical Sfp PPTase activity, qHTS; Potency, µM, most hits filed as inhibitors;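 note: the enzyme is Sfp with the accession as filed and its product quenches rhodamine fluorescence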
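Step 1, compound plus 15 nM Sfp-PPTase, 15 min, room temperature. Step 2, add rhodamine-CoA (5 uM) and BHQ-2-YbbR (12.5 uM). Step 3, read 525/598 nm fluorescence at 0 and 30 min.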
Numbers stand for hits; – = inactive; ? = inconclusive; · = not tested or not shown; [ ] = remark or other dose. Calls come from the whole dose curve; as a rule, active = well fitted curve in the direction sought with a large enough effect; inconclusive = small, poorly fitted or top-dose-only effect, or another doubt; inactive = no such curve, though single readings can be large; an effect the other way counts as inactive or inconclusive.

SMILES	HP1b chromo inh	JMJD2A Tudor inh	L3MBTL1 inh	BAZ2B block	G9a inh	Sfp inh
N#C/C(=C/c1ccc(N2CCOCC2)o1)C(=O)NC1CCCCC1	–	–	–	?	·	25µM
COc1cccc(C(=O)/C=C/Nc2ccc(S(=O)(=O)Nc3ccc(C(C)=O)cc3)cc2)c1	–	–	–	–	50µM	–
CC(=O)Nc1sc(N/N=C\c2ccco2)nc1-c1cccs1	14.1µM	?	–	?	5.62µM	17.8µM
CCC(NC(=O)CCc1c(C)c2cc3c(C)c(C)oc3cc2oc1=O)C(=O)N[C@@H](Cc1ccccc1)C(=O)O (some centres not stated)	–	?	–	50µM	?	–
C=C1C(N)CC2CC1C2(C)C (configuration not stated)	·	·	·	·	·	–
O=S(=O)(c1ccccc1)c1nc(Nc2ccccc2N2CCOCC2)sc1Cl	?	31.6µM	–	–	25.1µM	–
O=C1C(Cl)=C(NS(=O)(=O)c2ccc([N+](=O)[O-])cc2)C(=O)c2ccccc21	?	?	·	45µM	–	–
COCCn1nnnc1C(c1ccccc1)N1CCN(C(=O)c2ccco2)CC1 (configuration not stated)	–	?	·	?	?	–
CN(C)CCCN=Cc1c(O)n(Cc2ccccc2)c(=O)c2ccccc12	–	?	·	–	–	–
O=[N+]([O-])c1cccnc1N1CCN(c2ccccc2F)CC1	?	50µM	?	?	?	–
O=C(O)c1c[nH]c2ccc(F)cc2c1=O	–	79µM	–	56µM	18µM	–
COc1ccccc1/C=C/C=N/n1c(-c2ccccc2)n[nH]c1=S	–	–	–	–	·	–
CCOc1ccc(Nc2nc(C)c(NC(=O)c3cccc(OC)c3)c(Nc3ccc(OCC)cc3)n2)cc1	–	?	·	?	11.2µM	·
CNc1cccc(S(=O)(=O)N2CCN(S(=O)(=O)c3ccc4c(c3)OCCO4)CC2)c1	·	–	·	·	·	·
Cn1c(=O)cnc2cnc(Nc3ccccc3)nc21	·	·	·	·	–[12.7 µM]	–

Screening results as filed in PubChem.
